Results: PubChem BioAssay (NCATS)
Inconclusive results are not listed. Entries that show only a call come without a potency. Activity calls are given as the source filed them. The call rests on the fitted dose curve; in most records, active means well fitted cell-killing curve with a large enough effect; inconclusive means small, poorly fitted or top-dose-only effect, or effect the other way; inactive means no such curve, though single readings can be large or run the other way.

Assay: Quantitative High-Throughput drug screen in 47 multiple myeloma cell lines against the NCATS MIPE library collection: OPM1_PLB cell viability assay (AID 1918989); further: nearly all actives have a fitted effect of over 40% in size
Conditions: CellTiter-Glo, 48 h; series mostly up to 45.8 µM
Source text: PI: Beverly A. Mock Ph.D.
Laboratory of Cancer Biology and Genetics,
Center for Cancer Research, National Cancer Institute,
National Institute of Health, Bethesda, Maryland
Drug resistance and disease progression are common in multiple myeloma (MM) patients, underscoring the need for new therapeutic combinations. […] We hypothesized that effective combinations would reduce MYC expression and enhance p16 activity. […] These preclinical data identify potentially useful drug combinations for evaluation in drug-resistant MM and reveal potential mechanisms of combined drug sensitivity.
Described herein is the primary MIPE qHTS used to cherrypick compounds. Validated compounds were then further tested for potential synergistic activiy.
[1] Peat TJ, Gaikwad SM, Dubois W, Gyabaah-Kessie N, Zhang S, Gorjifard S, Phyo Z, Andres M, Hughitt VK, Simpson RM, Miller MA, Girvin AT, Taylor A, Williams D, D'Antonio N, Zhang Y, Rajagopalan A, Flietner E, Wilson K, Zhang X, Shinn P, Klumpp-Thomas C, McKnight C, Itkin Z, Chen L, Kazandijian D, Zhang J, Michalowski AM, Simmons JK, Keats J, Thomas CJ, Mock BA. Drug combinations identified by high-throughput screening promote cell cycle transition and upregulate Smad pathways in myeloma. Cancer Lett. 2023 Aug 1;568:216284. doi: 10.1016/j.canlet.2023.216284. Epub 2023 Jun 24. PMID: 37356470; PMCID: PMC10408729.
SEQUENCE No. (e.g., 1, 2, 3, etc.); […] (e.g., Cells, Incubation, Reagent, etc.); VALUE and DESCRIPTION.
1; Cells; 5 uL; white, solid bottom 1536-well Greiner assay plate.
2; Compounds; 23 nL; Kalypsis pin tool (Wako USA) equipped with a 1536-well pin head to transfer to the assay plates.
3; Incubation; 48 hours; 37C incubation.
4; Reagent;5uL; CellTiter Glo (Promega).
5; Detector; 425V; Luminescence; Viewlux PerkinElmer.
NOTES (numbers refer to Sequence numbers above)
1. The cell-based screening methods employed in this study were like those previously published. Briefly, the corresponding myeloma cell lines were screened in 1,536-well plates with 500 cells, 5-uL per well for inhibition of cell viability (assessed by measuring ATP levels with CellTiterGlo).
2. NCATS MIPE 4.0 library of approved and investigational drugs were added using the Kalypsis pin tool. Wells treated with DMSO only for 100% viability and media only for 0% viability were used as controls.
3. The assay plates were covered and incubated for 48 hours in a 37C, 5% CO2 incubator with controlled humidity.
4. After 48 hours, CellTilter-GloTM luminescent substrate mix (Promega) reagent was added to the assay plate and plates we incubated for 5 min at room temperature.
5. Signal was measured as median relative luminescence units on a ViewLux (PerkinElmer) multiplate reader.
[1] Heske CM, Davis MI, Baumgart JT, Wilson K, Gormally MV, Chen L, Zhang X, Ceribelli M, Duveau DY, Guha R, Ferrer M, Arnaldez FI, Ji J, Tran HL, Zhang Y, Mendoza A, Helman LJ, Thomas CJ. Matrix Screen Identifies Synergistic Combination of PARP Inhibitors and Nicotinamide Phosphoribosyltransferase (NAMPT) Inhibitors in Ewing Sarcoma. Clin Cancer Res. 2017 Dec 1;23(23):7301-7311. doi: 10.1158/1078-0432.CCR-17-1121. Epub 2017 Sep 12. PMID: 28899971; PMCID: PMC6636827.
Potency means the concentration at half of the fitted maximal effect.

SMILES	Potency
CCCCOc1ccc(CC(=O)NO)cc1	14.8 µM (active)
Nc1nc(N)nc(-c2cc(Cl)ccc2Cl)n1	inactive
NCCCC(O)(P(=O)(O)O)P(=O)(O)O	inactive
C[C@@H]1CN(c2c(F)c(N)c3c(=O)c(C(=O)O)cn(C4CC4)c3c2F)C[C@H](C)N1	inactive
N[C@@H](C(=O)N[C@@H]1C(=O)N2C(C(=O)O)=C(Cl)CS[C@H]12)c1ccccc1	inactive
CCN(CC)CCn1c(=O)c(Cc2ccc(OC)cc2)nc2ccccc21	inactive
NC(=O)N1c2ccccc2CC(=O)c2ccccc21	inactive
CNCC[C@H](Oc1cccc2ccccc12)c1cccs1	8.33 µM (active)
CNC(=O)c1cc(Oc2ccc(NC(=O)Nc3ccc(Cl)c(C(F)(F)F)c3)cc2)ccn1	10.5 µM (active)
CO[C@@]12[C@H](COC(N)=O)C3=C(C(=O)C(C)=C(N)C3=O)N1C[C@@H]1N[C@@H]12	26.4 µM (active)
CCCCc1oc2ccc(NS(C)(=O)=O)cc2c1C(=O)c1ccc(OCCCN(CCCC)CCCC)cc1	13.2 µM (active)
COC(=O)Nc1nc2ccc(C(=O)c3ccccc3)cc2[nH]1	1.66 µM (active)
Nc1nc(=S)c2[nH]cnc2[nH]1	1.18 µM (active)
Cc1cccc(N(C)C(=S)Oc2ccc3ccccc3c2)c1	inactive
CCOC(=O)c1ccc(OC(=O)CCCCCN=C(N)N)cc1	inactive
CC(=O)CC(c1ccccc1)c1c(O)c2ccccc2oc1=O (stereo not given)	inactive
Cc1ccc(S(=O)(=O)N[C@@H](Cc2ccccc2)C(=O)CCl)cc1	9.35 µM (active)
CCN(C)C(=O)Oc1cccc([C@H](C)N(C)C)c1	inactive
Cc1cccc(Nc2ccncc2S(=O)(=O)NC(=O)NC(C)C)c1	inactive
O=C(O)c1cc(=O)[nH]c(=O)[nH]1	inactive

SMILES	Potency
O=NN(CCCl)C(=O)NC1CCCCC1	inactive
O=C(O)C1CCCN(CCC=C(c2ccccc2)c2ccccc2)C1 (stereo not given)	inactive
C#CCN[C@@H]1CCc2ccccc21	inactive
O=P(O)(O)C(O)(Cc1cccnc1)P(=O)(O)O	inactive
COc1cc(NS(=O)(=O)c2ccc(N)cc2)nc(OC)n1	inactive
COc1ncnc(NS(=O)(=O)c2ccc(N)cc2)c1OC	inactive
CC1CC2C3CCC4=CC(=O)C=C[C@]4(C)[C@@]3(F)[C@@H](O)C[C@]2(C)[C@@]1(O)C(=O)CO (stereo not given in full)	2.35 µM (active)
CCC(=O)O[C@]1(C(=O)SCF)[C@H](C)C[C@H]2[C@@H]3C[C@H](F)C4=CC(=O)C=C[C@]4(C)[C@@]3(F)[C@@H](O)C[C@@]21C	inactive
O=c1oc2c(O)c(O)cc3c(=O)oc4c(O)c(O)cc1c4c23	inactive
COc1ccccc1OCC(O)COC(N)=O (stereo not given)	inactive
CCN[C@H]1C[C@H](C)S(=O)(=O)c2sc(S(N)(=O)=O)cc21	inactive
CCCCCCNC(=O)n1cc(F)c(=O)[nH]c1=O	inactive
CNS(=O)(=O)CCc1ccc2[nH]cc(C3CCN(C)CC3)c2c1	5.26 µM (active)
COc1nc(N)nc2c1ncn2[C@@H]1O[C@H](CO)[C@@H](O)[C@@H]1O	inactive
O=C(O)c1cn(C2CC2)c2cc(N3CCNCC3)c(F)cc2c1=O	inactive
CC(C)C[C@H](NC(=O)[C@H](CCc1ccccc1)NC(=O)CN1CCOCC1)C(=O)N[C@@H](Cc1ccccc1)C(=O)N[C@@H](CC(C)C)C(=O)[C@@]1(C)CO1	0.0093 µM (active)
COc1ccc(C(=O)CC(=O)c2ccc(C(C)(C)C)cc2)cc1	7.43 µM (active)
O=C(N[C@H](CO)[C@H](O)c1ccc([N+](=O)[O-])cc1)C(Cl)Cl	inactive
NS(=O)(=O)c1cc2c(cc1Cl)NC(C(Cl)Cl)NS2(=O)=O (stereo not given)	inactive
C1CCC(C(CC2CCCCN2)C2CCCCC2)CC1 (stereo not given)	10.5 µM (active)
